# Laboratory results reported in PubChem BioAssay (EPA / NIEHS).
# Records with an inconclusive call do not appear. Active and inactive are the calls of the source. The calls were made as follows, unless noted: active = hit-call score of the fitted dose curve at least 0.9, where 1 is the maximum; inconclusive = response in the unintended direction; inactive = score below 0.9.
# What was measured:
# [1] = target: human RAR-related Orphan Receptor gamma (RORg), RORC (gene 6097) (UniProt P51449); assay: ATG_RORg_TRANS: Attagene TRANS-FACTORIAL HepG2 Assay for human RAR-related Orphan Receptor gamma (RORg) (AID 2283011)
# Sequence of human RAR-related Orphan Receptor gamma (RORg), RORC (gene 6097) (P51449 whole entry, looked up, the tested form may be a part): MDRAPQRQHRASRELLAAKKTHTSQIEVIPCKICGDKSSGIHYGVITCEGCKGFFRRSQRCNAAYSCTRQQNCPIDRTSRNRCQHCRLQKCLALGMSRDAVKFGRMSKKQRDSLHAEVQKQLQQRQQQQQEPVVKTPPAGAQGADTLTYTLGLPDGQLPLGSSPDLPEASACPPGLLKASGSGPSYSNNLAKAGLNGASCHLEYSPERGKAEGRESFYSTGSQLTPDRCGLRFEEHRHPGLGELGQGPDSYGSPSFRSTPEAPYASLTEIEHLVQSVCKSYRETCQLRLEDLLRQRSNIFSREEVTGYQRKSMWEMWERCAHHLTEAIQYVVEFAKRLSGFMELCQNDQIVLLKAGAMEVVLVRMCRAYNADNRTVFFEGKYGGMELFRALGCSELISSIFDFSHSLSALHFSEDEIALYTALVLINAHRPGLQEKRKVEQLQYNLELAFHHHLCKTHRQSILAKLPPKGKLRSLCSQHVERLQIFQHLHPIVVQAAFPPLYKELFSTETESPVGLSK
# Method in brief: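 Chimeric RORg-Gal4 transactivation in transfected HepG2; 24 h exposure; RT-PCR/capillary electrophoresis readout of reporter mRNA, DMSO baseline.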
# [2] = target: Retinoic acid receptor RXR-alpha (Homo sapiens) (UniProt P19793); assay: ATG_RXRa_TRANS: Attagene TRANS-FACTORIAL HepG2 Assay for human Retinoid X Receptor alpha (RXRa) (AID 2283012)
# Sequence of Retinoic acid receptor RXR-alpha (Homo sapiens) (P19793 whole entry, looked up, the tested form may be a part): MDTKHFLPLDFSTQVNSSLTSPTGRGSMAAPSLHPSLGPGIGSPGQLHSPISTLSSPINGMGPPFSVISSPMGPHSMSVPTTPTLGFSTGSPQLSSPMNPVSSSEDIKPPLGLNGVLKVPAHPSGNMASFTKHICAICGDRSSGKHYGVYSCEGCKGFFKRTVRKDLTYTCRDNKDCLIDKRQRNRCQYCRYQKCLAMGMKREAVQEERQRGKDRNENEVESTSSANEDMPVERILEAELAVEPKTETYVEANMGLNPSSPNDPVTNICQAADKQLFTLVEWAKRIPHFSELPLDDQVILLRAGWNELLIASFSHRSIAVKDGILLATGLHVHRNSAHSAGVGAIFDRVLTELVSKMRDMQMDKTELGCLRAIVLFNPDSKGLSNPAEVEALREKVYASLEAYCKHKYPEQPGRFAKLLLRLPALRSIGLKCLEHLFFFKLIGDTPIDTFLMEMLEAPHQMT
# Method in brief: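 Transient transfection of human HepG2 with multiple GAL4-UAS reporter constructs; 24 h compound exposure; total RNA isolated, reverse-transcribed, PCR-amplified, 6-FAM labelled, HpaI-cut, resolved by capillary electrophoresis. Positive-direction fit versus DMSO.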
# [3] = target: human Thyroid Receptor alpha (THRa1), THRA (gene 7067) (UniProt P10827); assay: ATG_THRa1_TRANS: Attagene TRANS-FACTORIAL HepG2 Assay for human Thyroid Receptor alpha (THRa1) (AID 2283014)
# Sequence of human Thyroid Receptor alpha (THRa1), THRA (gene 7067) (P10827 whole entry, looked up, the tested form may be a part): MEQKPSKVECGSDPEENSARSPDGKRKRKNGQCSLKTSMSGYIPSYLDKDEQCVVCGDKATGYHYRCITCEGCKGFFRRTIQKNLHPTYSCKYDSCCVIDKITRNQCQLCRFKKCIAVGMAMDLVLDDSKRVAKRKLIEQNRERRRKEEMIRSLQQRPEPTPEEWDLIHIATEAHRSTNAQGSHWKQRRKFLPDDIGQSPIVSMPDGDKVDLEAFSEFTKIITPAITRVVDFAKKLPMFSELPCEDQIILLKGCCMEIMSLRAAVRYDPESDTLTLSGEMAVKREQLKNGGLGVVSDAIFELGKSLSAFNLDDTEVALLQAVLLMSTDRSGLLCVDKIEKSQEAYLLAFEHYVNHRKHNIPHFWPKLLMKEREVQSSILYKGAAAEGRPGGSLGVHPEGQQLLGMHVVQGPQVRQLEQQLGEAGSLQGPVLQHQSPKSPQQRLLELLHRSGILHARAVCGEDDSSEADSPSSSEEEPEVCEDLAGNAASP
# Method in brief: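 Measured here is mRNA from a GAL4-UAS reporter in transfected HepG2 cells carrying a Gal4-fused receptor, 24 h post-dose. DMSO served as negative control and baseline.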
# [4] = read-out: E-selectin (Homo sapiens) (UniProt P16581); assay: BSK_3C_Eselectin: BioMAP Diversity Plus: 3C Assay for Eselectin Biomarker Activity (AID 2283015; active = hit-call score of the fitted dose curve at least 0.9, where 1 is the maximum; inactive = score below 0.9;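 also: cell surface E-selectin protein quantified by ELISA 24 h after dosing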); details: primary human endothelial cells (HUVEC); actives raise or lower the signal
# Method in brief: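 Endpoint derived by bidirectional fitting against DMSO vehicle; signal is ELISA-detected E-selectin from primary HUVEC at 24 h post-dosing, with parallel SRB staining (0.1% SRB, 560 nm) flagging cytotoxicity.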
# [5] = read-out: Interleukin-1 alpha (IL1a), IL1A (gene 3552); assay: BSK_BE3C_IL1a: BioMAP Diversity Plus: BE3C Assay for Interleukin-1 alpha (IL1a) Biomarker Activity (AID 2283016; active = hit-call score of the fitted dose curve at least 0.9, where 1 is the maximum; inactive = score below 0.9); details: primary human bronchial epithelial cells; actives raise or lower the signal
# Method in brief: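 BE3C primary human bronchial epithelium; cpd 24 h; IL-1a by ELISA; bidirectional fit vs DMSO; parallel SRB (0.1% SRB, 10% TCA fix, 560 nm) for cytotoxicity.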
# [6] = read-out: Monocyte Chemoattractant Protein-1 (MCP1), CCL2 (gene 6347); assay: BSK_3C_MCP1: BioMAP Diversity Plus: 3C Assay for Monocyte Chemoattractant Protein-1 (MCP1) Biomarker Activity (AID 2283017; active = hit-call score of the fitted dose curve at least 0.9, where 1 is the maximum; inactive = score below 0.9); details: primary human endothelial cells (HUVEC); actives raise or lower the signal
# Method in brief: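 Using human vascular primary endothelium, researchers measured MCP-1 by ELISA 24 h after treatment, with DMSO serving as negative control for bidirectional fitting.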
# [7] = read-out: Monocyte Chemoattractant Protein-1 (MCP1), CCL2 (gene 6347); assay: BSK_4H_MCP1: BioMAP Diversity Plus: 4H Assay for Monocyte Chemoattractant Protein-1 (MCP1) Biomarker Activity (AID 2283018; active = hit-call score of the fitted dose curve at least 0.9, where 1 is the maximum; inactive = score below 0.9); details: primary human endothelial cells (HUVEC); actives raise or lower the signal
# Method in brief: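 ELISA read-out of MCP-1 from human vascular endothelial primary cells taken at 24 hours after compound exposure. Activity was fitted in both directions relative to DMSO, which served as negative control.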
# [8] = read-out: Human Leukocyte Antigen - DR isotype (HLADR), HLA-DRA (gene 3122); assay: BSK_3C_HLADR: BioMAP Diversity Plus: 3C Assay for Human Leukocyte Antigen - DR isotype (HLADR) Biomarker Activity (AID 2283019; active = hit-call score of the fitted dose curve at least 0.9, where 1 is the maximum; inactive = score below 0.9;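 also: ELISA of cell-surface HLA-DR on HUVEC 24 h after dosing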); details: primary human endothelial cells (HUVEC); actives raise or lower the signal
# Method in brief: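 Compound added to primary HUVEC cultures, 24 h incubation, then HLA-DR determined by ELISA; endpoint derived by bidirectional fitting relative to DMSO negative control.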
# [9] = read-out: Interleukin-8 (IL8), CXCL8 (gene 3576); assay: BSK_3C_IL8: BioMAP Diversity Plus: 3C Assay for Interleukin-8 (IL8) Biomarker Activity (AID 2283020; active = hit-call score of the fitted dose curve at least 0.9, where 1 is the maximum; inactive = score below 0.9); details: primary human endothelial cells (HUVEC); actives raise or lower the signal
# Method in brief: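 ELISA read-out of IL-8 from human umbilical vein endothelium, measured 24 h after chemical dosing. Activity is expressed relative to DMSO negative control, with both increases and decreases fitted.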
# [10] = read-out: Monokine induced gamma interferon (MIG), CXCL9 (gene 4283); assay: BSK_3C_MIG: BioMAP Diversity Plus: 3C Assay for Monokine induced gamma interferon (MIG) Biomarker Activity (AID 2283021; active = hit-call score of the fitted dose curve at least 0.9, where 1 is the maximum; inactive = score below 0.9); details: primary human endothelial cells (HUVEC); actives raise or lower the signal
# Method in brief: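 Read-out is ELISA detection of MIG on human umbilical vein endothelial cells, taken 24 h after dosing. Gain or loss of signal was scored relative to DMSO controls using bidirectional curve fitting.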
# [11] = target: human Vitamin D Receptor (VDR), VDR (gene 7421) (UniProt P11473); assay: ATG_VDR_TRANS: Attagene TRANS-FACTORIAL HepG2 Assay for human Vitamin D Receptor (VDR) (AID 2283022)
# Sequence of human Vitamin D Receptor (VDR), VDR (gene 7421) (P11473 whole entry, looked up): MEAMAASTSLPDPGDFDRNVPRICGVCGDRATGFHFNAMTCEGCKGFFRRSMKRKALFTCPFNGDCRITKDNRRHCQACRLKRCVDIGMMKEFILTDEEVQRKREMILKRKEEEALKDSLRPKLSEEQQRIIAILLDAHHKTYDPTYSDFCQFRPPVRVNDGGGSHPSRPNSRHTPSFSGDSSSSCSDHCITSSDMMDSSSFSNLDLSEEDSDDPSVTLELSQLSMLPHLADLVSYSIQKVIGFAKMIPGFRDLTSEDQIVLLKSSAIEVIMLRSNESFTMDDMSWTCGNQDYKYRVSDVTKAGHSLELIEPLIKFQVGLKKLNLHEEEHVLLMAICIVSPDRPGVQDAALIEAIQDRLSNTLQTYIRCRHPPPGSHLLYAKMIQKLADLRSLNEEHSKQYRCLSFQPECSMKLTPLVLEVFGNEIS
# Method in brief: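 Multiplexed TRANS reporter in HepG2; 24 h treatment; reporter mRNA by RT-PCR plus capillary electrophoresis; upregulation scored relative to DMSO.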
# [12] = BSK_3C_SRB: Viability Assessment in the BioMAP Diversity Plus: 3C Assay (AID 2283023; active = hit-call score of the fitted dose curve at least 0.9, where 1 is the maximum; inactive = score below 0.9;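 also: fitted both ways against DMSO so a hit may be signal rise or drop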); details: primary human endothelial cells (HUVEC)
# Method in brief: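 Overt cytotoxicity is gauged in parallel confluent HUVEC cultures by SRB total-protein staining at the time of biomarker measurement, 24 h after dosing. Gain or loss of signal is fitted versus DMSO.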
# [13] = read-out: Matrix Metallopeptidase 1 (MMP1), MMP1 (gene 4312); assay: BSK_BE3C_MMP1: BioMAP Diversity Plus: BE3C Assay for Matrix Metallopeptidase 1 (MMP1) Biomarker Activity (AID 2283024; active = hit-call score of the fitted dose curve at least 0.9, where 1 is the maximum; inactive = score below 0.9); details: primary human bronchial epithelial cells; actives raise or lower the signal
# Method in brief: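 Human bronchial epithelial cells (BE3C system) exposed to compound for 24 h; MMP1 then quantified by ELISA. Activity was fitted in both directions relative to DMSO.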
# [14] = read-out: Pselectin, SELP (gene 6403); assay: BSK_4H_Pselectin: BioMAP Diversity Plus: 4H Assay for Pselectin Biomarker Activity (AID 2283026; active = hit-call score of the fitted dose curve at least 0.9, where 1 is the maximum; inactive = score below 0.9); details: primary human endothelial cells (HUVEC); actives raise or lower the signal
# Method in brief: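 ELISA read-out of P-selectin on human umbilical vein endothelium after 24 h of dosing. Values derive from bidirectional fitting relative to DMSO. Parallel SRB protein staining flagged overt cytotoxicity.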
# [15] = BSK_4H_SRB: Viability Assessment in the BioMAP Diversity Plus: 4H Assay (AID 2283027; active = hit-call score of the fitted dose curve at least 0.9, where 1 is the maximum; inactive = score below 0.9;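 also: cells exposed to compound for 24 h before staining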;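 as to AC50: curves fitted both ways versus DMSO so AC50 may be loss or gain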); details: primary human endothelial cells (HUVEC)
# Method in brief: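 Human umbilical vein endothelial cells, 24 h after chemical dosing; total protein measured by 0.1% sulforhodamine B staining after 10% TCA fixation, read at 560 nm. Bidirectional fitting against DMSO.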
# [16] = BSK_BE3C_SRB: Viability Assessment in the BioMAP Diversity Plus: BE3C Assay (AID 2283028; active = hit-call score of the fitted dose curve at least 0.9, where 1 is the maximum; inactive = score below 0.9); details: primary human bronchial epithelial cells
# Method in brief: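 SRB total-protein staining (0.1%, after TCA fixation) of chemically dosed human bronchial epithelial primary cells at 24 h; DMSO serves as the negative control for bidirectional curve fitting.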
# [17] = read-out: Thrombomodulin, THBD (gene 7056); assay: BSK_3C_Thrombomodulin: BioMAP Diversity Plus: 3C Assay for Thrombomodulin Biomarker Activity (AID 2283029; active = hit-call score of the fitted dose curve at least 0.9, where 1 is the maximum; inactive = score below 0.9); details: primary human endothelial cells (HUVEC); actives raise or lower the signal
# Method in brief: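 Read-out is ELISA of thrombomodulin on human umbilical vein endothelium 24 h after chemical dosing. Gain or loss of signal is scored relative to DMSO. Overt cytotoxicity is checked in parallel cultures by sulforhodamine B staining.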
# [18] = target: human Retinoid X Receptor beta (RXRb), RXRB (gene 6257) (UniProt P28702); assay: ATG_RXRb_TRANS: Attagene TRANS-FACTORIAL HepG2 Assay for human Retinoid X Receptor beta (RXRb) (AID 2283013)
# Sequence of human Retinoid X Receptor beta (RXRb), RXRB (gene 6257) (P28702 whole entry, looked up, the tested form may be a part): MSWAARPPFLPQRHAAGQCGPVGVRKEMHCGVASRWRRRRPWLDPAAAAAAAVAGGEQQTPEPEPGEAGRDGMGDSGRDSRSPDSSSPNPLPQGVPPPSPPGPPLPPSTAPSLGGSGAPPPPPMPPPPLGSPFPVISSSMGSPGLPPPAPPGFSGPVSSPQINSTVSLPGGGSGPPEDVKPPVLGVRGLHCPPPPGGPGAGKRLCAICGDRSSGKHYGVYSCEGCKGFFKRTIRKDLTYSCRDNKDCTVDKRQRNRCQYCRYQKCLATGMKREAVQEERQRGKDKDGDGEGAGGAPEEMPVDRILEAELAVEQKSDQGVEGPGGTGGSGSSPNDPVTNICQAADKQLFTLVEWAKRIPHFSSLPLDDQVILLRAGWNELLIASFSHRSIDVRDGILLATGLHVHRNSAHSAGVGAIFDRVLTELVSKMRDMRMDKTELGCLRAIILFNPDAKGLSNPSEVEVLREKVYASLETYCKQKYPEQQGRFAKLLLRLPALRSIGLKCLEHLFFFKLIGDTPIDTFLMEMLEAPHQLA
# Method in brief: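 Transfect HepG2 with GAL4-UAS multi-reporter constructs (chimeric NR-Gal4, TRANS format); dose compound 24 h; isolate RNA, RT-PCR, FAM primer extension, HpaI digest; quantify by capillary electrophoresis; positive direction vs DMSO.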
# [19] = BSK_3C_Vis: BioMAP Diversity Plus: 3C Assay for Morphology Visualization (AID 2283025; active = hit-call score of the fitted dose curve at least 0.9, where 1 is the maximum; inactive = score below 0.9;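 also: light microscopy image of cell morphology used as background control; fitted both ways so gain or loss versus DMSO counts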); details: primary human endothelial cells (HUVEC)
# Method in brief: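 Chemicals were added to primary human umbilical vein endothelium, cells were incubated 24 h, and morphology was then visualized by light microscopy. Gain or loss of signal was fitted bidirectionally relative to DMSO.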
# Sequence of E-selectin (Homo sapiens) (P16581 whole entry, looked up): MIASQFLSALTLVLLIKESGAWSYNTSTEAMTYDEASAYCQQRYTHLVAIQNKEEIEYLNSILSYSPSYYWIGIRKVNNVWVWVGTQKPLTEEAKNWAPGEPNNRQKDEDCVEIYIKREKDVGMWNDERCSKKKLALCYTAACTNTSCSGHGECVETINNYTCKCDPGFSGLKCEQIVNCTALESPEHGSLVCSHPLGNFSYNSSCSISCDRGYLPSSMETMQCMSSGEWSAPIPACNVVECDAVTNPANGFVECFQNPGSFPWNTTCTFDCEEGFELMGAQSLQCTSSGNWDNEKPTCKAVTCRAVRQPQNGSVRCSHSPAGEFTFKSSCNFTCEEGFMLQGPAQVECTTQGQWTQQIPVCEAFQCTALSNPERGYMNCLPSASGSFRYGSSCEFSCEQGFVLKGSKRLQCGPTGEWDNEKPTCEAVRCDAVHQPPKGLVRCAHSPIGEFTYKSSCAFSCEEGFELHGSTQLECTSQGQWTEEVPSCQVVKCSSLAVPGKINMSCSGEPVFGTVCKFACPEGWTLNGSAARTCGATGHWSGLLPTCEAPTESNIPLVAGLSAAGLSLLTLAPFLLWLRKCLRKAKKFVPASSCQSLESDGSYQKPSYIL
smiles,measurement,setting,value
Clc1cccnc1,outcome,[1],inactive
same,outcome,[2],inactive
same,outcome,[3],inactive
CC(CCC(=O)O)(c1ccc(O)cc1)c1ccc(O)cc1,outcome,[1],inactive
same,outcome,[2],inactive
same,outcome,[3],inactive
same,outcome,[4],inactive
same,outcome,[5],inactive
same,outcome,[6],inactive
same,outcome,[7],inactive
same,outcome,[8],inactive
same,outcome,[9],inactive
same,outcome,[10],inactive
same,outcome,[11],inactive
same,outcome,[12],inactive
same,outcome,[13],inactive
same,outcome,[14],inactive
same,outcome,[15],inactive
same,outcome,[16],inactive
same,outcome,[17],inactive
CCCCOCCOCCOC(C)=O,outcome,[1],inactive
same,outcome,[2],inactive
same,outcome,[3],inactive
same,outcome,[11],inactive
C[Si]1(C)O[Si](C)(C)O[Si](C)(C)O[Si](C)(C)O[Si](C)(C)O1,outcome,[1],inactive
same,outcome,[2],inactive
same,outcome,[3],inactive
O=S(=O)(O)c1ccc(Nc2nc(Nc3ccc(C=Cc4ccc(Nc5nc(Nc6ccc(S(=O)(=O)O)cc6)nc(N(CCO)CCO)n5)cc4S(=O)(=O)O)c(S(=O)(=O)O)c3)nc(N(CCO)CCO)n2)cc1,outcome,[1],inactive
same,outcome,[2],inactive
same,outcome,[18],inactive
same,outcome,[11],inactive
COCC(=O)O,outcome,[1],inactive
same,outcome,[2],inactive
same,outcome,[3],inactive
same,outcome,[11],inactive
CC1=CP(=O)(c2ccccc2)CC1 (centres undefined),outcome,[1],inactive
same,outcome,[2],inactive
same,outcome,[18],inactive
same,outcome,[3],inactive
CCOC(=O)C1=NN(c2ccc(Cl)cc2Cl)C(C)(C(=O)OCC)C1 (centres undefined),outcome,[1],inactive
same,outcome,[2],inactive
same,outcome,[3],inactive
same,outcome,[4],inactive
same,outcome,[5],inactive
same,outcome,[6],inactive
same,AC50,[7],20 µM (active)
same,outcome,[8],inactive
same,outcome,[9],inactive
same,outcome,[10],inactive
same,AC50,[12],20 µM (active)
same,outcome,[13],inactive
same,AC50,[19],37.5 µM (active)
same,outcome,[14],inactive
same,AC50,[15],12.4 µM (active)
same,outcome,[16],inactive
same,outcome,[17],inactive
CC(C)=NNC(N)=S,outcome,[1],inactive
same,outcome,[2],inactive
same,outcome,[18],inactive
same,outcome,[3],inactive
same,outcome,[11],inactive
O=c1c(O)c(-c2ccc(O)cc2O)oc2cc(O)cc(O)c12,outcome,[1],inactive
same,outcome,[2],inactive
same,outcome,[18],inactive
same,outcome,[3],inactive
same,outcome,[11],inactive
CCCCCCCCCCCCCC(=O)OC(C)C,outcome,[1],inactive
same,outcome,[2],inactive
same,outcome,[18],inactive
same,outcome,[3],inactive
same,outcome,[11],inactive
Cc1ccc(S(=O)(=O)N=C=O)cc1,outcome,[1],inactive
same,outcome,[2],inactive
same,outcome,[18],inactive
C=Cc1cccc(C)c1,outcome,[1],inactive
same,outcome,[18],inactive
same,outcome,[3],inactive
same,outcome,[11],inactive
CC(C)c1ccc2ncccc2c1,outcome,[2],inactive
same,outcome,[18],inactive
same,outcome,[3],inactive
COC(=O)C=Cc1ccccc1,outcome,[1],inactive
same,outcome,[18],inactive
same,outcome,[3],inactive
CC(C)=CCCC(C)=CC#N,outcome,[2],inactive
same,outcome,[18],inactive
c1ccc(-c2nc3ccccc3[nH]2)cc1,outcome,[2],inactive
same,outcome,[18],inactive
same,outcome,[3],inactive
